In PubChem BioAssay (EPA / NIEHS) one finds outcome and AC50 data, which are given here for 23 compounds.

A structure can be active in one record and inactive in another. Activity calls are given as the source filed them. The calls were made as follows: active = hit-call score of the fitted dose curve at least 0.9, where 1 is the maximum; inactive = score below 0.9.

For orientation: AC50 means the concentration at which the activity in the assay is half-maximal.

The assay can be described thus: CCTE_Shafer_MEA_dev_per_network_spike_spike_number_mean: CCTE's Neural Network Formation Assay for Mean Number of Spikes in a Network Spike, Shafer Lab (AID 2284053). How it is done:
CCTE_Shafer_MEA_dev assay is conducted using Axion Biosystems 48 well microelectrode array (MEA) plates and Maestro recording system. Each well of the MEA plate contains a grid of 16 microelectrodes embedded in the culture surface. Electrically active cells, such as neurons, can be cultured over the electrodes, and electrical activity in these cells can be recorded extracellularly. The spontaneous firing of neurons is captured from each electrode on a microsecond timescale providing both temporally and spatially precise data. […] The CCTE_Shafer_MEA_dev assay uses primary cultures of rat cortical neurons. Recordings are made on days post-plating 5, 7, 9 and 12. As these cultures mature over time, neural networks develop functional activity and form cohesive networks in which electrical activity can be highly coordinated. CCTE_Shafer_MEA_dev_per_network_spike_spike_number_mean is 1 of 19 assay components of the CCTE_Shafer_MEA_dev assay. It measures the average number of spikes (action potential firings) in a network spike (temporally-clustered group of spikes across multiple electrodes) as the number of spikes that occur within a 0.05 s time window at the peak of a network spike divided by the total number of network spikes during a recording in a microelectrode array (MEA) using Axion Biosystems Maestro 768 channel amplifier with the AxIS adaptive spike detector. To collapse across multiple recordings made on days post-plating 5, 7, 9 and 12, the trapezoidal area-under-the-curve of the component is calculated.Data from the assay component CCTE_Shafer_MEA_dev_per_network_spike_spike_number_mean was analyzed into 1 assay endpoint. This assay endpoint, CCTE_Shafer_MEA_dev_per_network_spike_spike_number_mean, was analyzed in the negative analysis fitting direction relative to DMSO as the negative control and baseline of activity. Using a type of functional reporter, gain or loss-of-signal activity can be used to understand electrical activity.
On the day prior to culture, each well was coated thoroughly with 150 uL of 0.05% polyethyleneimine (PEI, Sigma Cat P3143) in 50 mM HEPES (Sigma Cat H7523) at a pH of 8. The plate was incubated at 37C for one hour. PEI was rinsed out with 500 uL of sterile water three times. Plates were stored at 4C until the day of culture. This culture was plated at a seeding density of 1.5 x 10^5 cells/well on a 48-well MEA plate, prepared as described above. Cells were administered via a 25 uL media/laminin ([…]; Sigma Cat L2020-1MG) drop directly onto the microelectrode array, as adding the cells with the laminin results in better attachment than pre-coating with laminin. After 2 hours, an additional 475 uL of cortical media was added and the cells returned to the incubator. Exposure starts at day 0 of plating and is continued over twelve days of network development until the experiment is terminated. Cells are fed with fresh medium on DIV 5 and 9, following the recordings on those days. The entire volume of media in the well is exchanged and any vehicle or compound treatment is renewed. Complete details are found in OP-NHEERL/ISTD/SBB/TJS/2015-03-r0 (available on request, email shafer.tim@epa.gov). Measurement of the electrical activity is non-invasive, and recordings can be made from the same plate over multiple different days of the culture. In cortical neurons, this allows for the measurement of extracellular action potentials over the period during which networks form in the MEA plate.
`OCCCC(F)(F)C(F)(F)C(F)(F)F`: the call was inactive.

Turning to `CC(CCl)OP(=O)(OC(C)CCl)OC(C)CCl` (centres undefined), the call was inactive and the AC50 is 50 µM (active).

Regarding `FC(F)(F)C(F)(F)C(F)(F)C(F)(F)C(F)(F)CCI`, the AC50 was 15 µM (active).

On to `O=S(=O)(OCCOC(F)(F)F)C(F)(F)F`, for which the outcome was inactive.

`FC(F)(F)C(F)(F)CNCC(F)(F)C(F)(F)F`: the outcome was inactive.

Consider `OC[C@@H](O)[C@@H](O)[C@H](O)[C@@H](O)CO`, for which the result was inactive.

In the case of `O=C(O)C=C(C(F)(F)F)C(F)(F)F`, the result was inactive.

For `OCC(F)(F)C(F)(F)C(F)(F)C(F)(F)C(F)(F)C(F)F`, the result was inactive.

As to `OCC(F)(F)C(F)(F)C(F)(F)C(F)F`, the compound was classed as inactive.

For the compound `FC(F)(F)C(F)(F)C(F)(F)C(F)(F)C(F)(F)C(F)(F)CC1CO1` (centres undefined), the call was inactive.

As for `O=P(O)(O)OCCC(F)(F)C(F)(F)C(F)(F)C(F)(F)C(F)(F)C(F)(F)F`, the call was inactive.

For `NC(=O)C(F)(F)C(F)(F)C(F)(F)C(F)(F)F`, the call was inactive.

For the compound `N=C(N)C(F)(F)C(F)(F)C(F)(F)C(F)(F)C(F)(F)C(F)(F)C(F)(F)F`, the compound was called inactive.

`COC(=O)CCC(F)(F)C(F)(F)C(F)(F)C(F)(F)F`: the result was inactive.

On to `O=C(O)C(F)(F)C(F)(F)C(F)(F)C(F)(F)C(F)(F)C(F)(F)C(F)(F)C(F)(F)Cl`, for which the outcome was inactive.

Take `C=CC(=O)OCC(F)(F)C(F)(F)C(F)(F)C(F)(F)COC(=O)C=C`: the AC50 was 4.18 µM (active).

As for `O=C(O)C(F)(F)C(F)(F)C(F)(F)F`, the result was inactive.

Consider `O=S(=O)(OCC(F)F)C(F)(F)F`, for which the compound was classed as inactive.

For `Cc1ccc(S(=O)(=O)OCC(F)(F)C(F)(F)C(F)(F)C(F)(F)C(F)(F)C(F)F)cc1`, the outcome was inactive.

On to `O=C(O)C(F)(F)C(F)(F)C(F)F`, for which the call was inactive.

Consider `O=C(O)C(F)(F)C(F)(F)C(F)(F)C(F)(F)C(F)(F)C(F)(F)C(F)(F)C(F)(F)C(F)(F)C(F)F`, for which the outcome was inactive.

Take `OCC(F)(F)C(F)(F)C(F)(F)F`: the compound was called inactive.

In the case of `CC(C)(C)C(=O)CC(=O)C(F)(F)C(F)(F)C(F)(F)F`, the AC50 was 25.3 µM (active).
